# Experimental data from PubChem BioAssay AID1851 (National Center for Advancing Translational Sciences (NCATS), 2009).
# In all, about 16,000 compounds went through this assay and about 4,000 (25%) were called active. Inconclusive results (about 26%) are left out. Not all results are given here. Unmarked numbers belong to inactive results. Calls follow the shape of the dose curve; as a rule, active = well fitted curve in the direction sought with a large enough effect; inconclusive = small, poorly fitted or top-dose-only effect, or effect the other way; inactive = no such curve, though single readings can be large or run the other way.
# Target: Cytochrome P450 2C9 (Homo sapiens) (UniProt P11712)
# Sequence (P11712 whole entry, looked up): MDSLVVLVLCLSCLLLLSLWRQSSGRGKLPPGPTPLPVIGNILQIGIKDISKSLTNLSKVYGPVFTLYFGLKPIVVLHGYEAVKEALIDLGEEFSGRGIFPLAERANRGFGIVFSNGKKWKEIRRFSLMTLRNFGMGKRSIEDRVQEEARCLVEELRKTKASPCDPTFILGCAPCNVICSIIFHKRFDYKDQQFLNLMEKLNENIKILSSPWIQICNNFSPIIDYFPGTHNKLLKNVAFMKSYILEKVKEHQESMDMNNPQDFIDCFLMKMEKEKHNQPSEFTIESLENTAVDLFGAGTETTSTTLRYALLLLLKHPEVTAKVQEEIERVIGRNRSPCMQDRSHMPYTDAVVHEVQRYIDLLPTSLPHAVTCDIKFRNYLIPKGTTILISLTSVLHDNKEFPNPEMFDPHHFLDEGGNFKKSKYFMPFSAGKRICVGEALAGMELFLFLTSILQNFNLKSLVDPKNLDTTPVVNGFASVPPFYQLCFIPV
# Experiment: Cytochrome panel assay with activity outcomes
# Settings: recombinant CYP, pro-luciferin dealkylation, luminescence, p450-cyp2c9; series mostly up to 57.1 µM
# % is scaled to controls: 0 for no effect and ±100 for the full control effect.
SMILES,AC50,"activity, negative = inhibition"
Cc1cnc(CNc2ncncc2-c2cccc(C#N)c2)cn1,,-1.84% [at 2.29 µM]
CN(C)c1cc2c(Nc3ccc4c(cnn4Cc4ccccc4)c3)ncnc2cn1,12.6 µM (active),
Cc1ncc2c(c1O)COP(=O)(O)OC2,inactive,
N#C/C(=C(/O)CN1CCCCC1)c1nc(-c2ccc(Cl)cc2)cs1,inactive,
CSc1nc2c(c(C(F)(F)F)n1)CC(C)CC2 (stereo not given),inactive,
Cc1nn(-c2ccccc2)c(C)c1/C=N/NC(=O)c1cc(-c2ccc(Cl)s2)[nH]n1,7.94 µM (active),
CC(C)(C)NC[C@@H](O)c1ccc(O)c(CO)n1,,6.16% [at 11.4 µM]
CCc1cccc2nc3c(c([Si](C)(C)C)c12)Cn1c-3cccc1=O,20 µM (active),
Nc1ncnc(N(c2ccccc2)C2CCCCC2)c1[N+](=O)[O-],inactive,
CCON=C1C(C)(C)C(C)(C)C(C)(C)C1(C)C,,4.67% [at 11.4 µM]
CCOC(=O)C1CCN(C(=O)C2CCN(S(=O)(=O)N3CCCC3)CC2)CC1,inactive,
O=C(O)[C@@H](O)[C@@H](O)[C@@H](O)[C@@H](O)C(=O)O (tested in a mixture with another compound),inactive,
Cc1cc(NC(=O)CCCC(=O)OCC(F)(F)C(F)F)cc(C)c1C(=O)O,inactive,
CO[C@H]1COC(=O)[C@H](C)NC(=O)C/C=C\[C@@H](C)[C@@H](NS(=O)(=O)c2ccc(C)cc2)COC(=O)C/C=C\[C@@H]1C,,-2.5% [at 11.4 µM]
CC(C)NC(=O)N1CCC2(CC1)CCN(S(C)(=O)=O)CC2,inactive,
Cc1c(NC(=O)CN2C(=O)C3C4C=CC(C4)C3C2=O)c(=O)n(-c2ccccc2)n1C (stereo not given),inactive,
CCC/C=C(\CCC)C(NS(=O)(=O)CC12CCC(CC1=O)C2(C)C)c1ccc(C(=O)OC)cc1 (stereo not given),15.8 µM (active),
Cc1cc(-c2c(C)[nH]n(-c3ccccc3)c2=O)n(-c2ccccc2)n1,1.58 µM (active),
O=C(O)C1=CCCNC1,inactive,
CCOc1cc(/C=C2/SC(=O)N(CC(=O)N3CCc4ccccc4C3)C2=O)ccc1OCC(=O)O,12.6 µM (active),
C[C@@]1(C(NC(=O)c2ccc(-c3ccccc3)cc2)c2ccc(Cl)cc2)C[C@H]1C1CCCCC1 (stereo not given in full),inactive,
C/C(CCC(=O)OC[C@@H]1O[C@H](C#Cc2ccccc2)C=C[C@@H]1Oc1ccc(C)cc1)=N/OC[C@@H](O)[C@H]1O[C@H]2OC(C)(C)O[C@H]2[C@@H]1O,,-25.1% [at 11.4 µM]
O=C(c1ccccc1)c1ccc2n1CC[C@H]2C(=O)O,inactive,
COc1ccc(O[C@H]2C=C[C@@H](c3ccccc3)O[C@H]2COC(=O)CC/C(C)=N\O[C@@H](C)c2cn([C@H](CO)Cc3ccccc3)nn2)cc1,1.26 µM (active),
O=C1[C@H]2[C@H]3[C@H](O)[C@H](O)C/C(=N/OC[C@@H](O)COCc4ccco4)[C@@H]3CC[C@@H]2C(=O)N1C[C@@H]1CCCO1,,39.3% [at 11.4 µM]

SMILES,AC50,"activity, negative = inhibition"
Cc1ccc(N(C(=O)c2csnn2)C(C(=O)NC(C)(C)C)c2cccs2)cc1 (stereo not given),inactive,
Cc1cc(=O)[nH]c2ccccc12,inactive,
CS(=O)(=O)Nc1cccc(-c2ccc3ncnc(N4CCOCC4)c3c2)c1,,-1.72% [at 2.29 µM]
Cc1ccc(NC(=O)c2sccc2SCc2cccc(C(F)(F)F)c2)cc1,2.51 µM (active),
O=C(O)c1cccnc1Nc1cccc(C(F)(F)F)c1,,-12.1% [at 25.6 µM]
CCCOc1ccc(OCCNC2CCCC2)cc1,inactive,
CCN(CC)CCOC(=O)c1ccc(N)cc1,inactive,
COc1ccc(O[C@H]2C=C[C@@H](c3ccccc3)O[C@H]2CO/N=C2/c3cc(OC)ccc3O[C@@H](c3cccc(OC)c3)[C@H]2O)cc1,3.16 µM (active),
COCC(=O)N1CCC[C@@]2(CCN(Cc3ccccc3OC)C2)C1,inactive,
Cc1cc(=O)c2c(O)c(O)ccc2o1,inactive,
Cc1ccc(/C=N/n2c(-c3cccs3)n[nH]c2=S)cc1,1.58 µM (active),
C=CCN(CC=C)CC(O)Cn1c2ccccc2c2ccccc21 (stereo not given),14.1 µM (active),
O=C1CSC2(CCN(CCCN3c4ccccc4Sc4ccc(Cl)cc43)CC2)N1,,4.61% [at 11.4 µM]
COc1ccccc1N1CCN(C[C@@H](C(=O)NC(C)(C)C)c2ccccc2)CC1,inactive,
CC1(C)CC(=O)c2cnc(N)nc2C1,inactive,
O=c1cnc2cnc(N3CCNCC3)nc2n1Cc1cccs1,inactive,
Cn1c(=O)c(-c2ccc(Cl)cc2)nc2cncnc21,inactive,
O=c1oc(-c2ccco2)nc2c1cnn2-c1ccccc1,12.6 µM (active),
CS(=O)(=O)N1CCC2(CC1)CN(Cc1cc(C(F)(F)F)cc(C(F)(F)F)c1)C2,inactive,
Cn1nc(C(F)(F)F)c(/C=N/OCc2c(Cl)cccc2Cl)c1Cl,1.58 µM (active),
Cn1c(=O)c(-c2ccc(Cl)cc2)nc2cnc(Oc3cccc(Cl)c3)nc21,inactive,
NS(=O)(=O)c1ccc(NCc2ccccc2OCc2ccccc2F)cc1,3.98 µM (active),
Cc1ccc(NC(=S)N2CCN(CCN3C(=O)c4cccc5cccc(c45)C3=O)CC2)cc1,6.31 µM (active),
CC(C)CN1CCCC2(CCN(C(=O)c3cnccn3)CC2)C1,inactive,
CCOC(=O)C1=C(C)N=C2c3ccccc3C(=O)C2C1c1ccc(C)cc1 (stereo not given),0.891 µM (active),

SMILES,AC50,"activity, negative = inhibition"
CCCn1cnc2c(SCC(=O)O)nc(N)nc21,,3.25% [at 11.4 µM]
C/C(=N\O)c1ccc2[nH]ccc2c1,inactive,
C/C(CCN1CCCCc2nc(C)c(C)cc21)=N\OC[C@@H](O)COCc1ccco1,,-10.7% [at 11.4 µM]
O=C(CN1CCN(CC(=O)Nc2ccccc2Cl)CC1)Nc1ccc2c(c1)OCCO2,4.47 µM (active),
O=C1CC(c2cccc(F)c2)SC(N(c2ccccc2)c2ccccc2)=N1 (stereo not given),10 µM (active),
CCc1c2c(nc3ccc(OC)cc13)COC2,inactive,
Cc1cc(C(=O)OC2CCOC2=O)c2ccccc2n1 (stereo not given),inactive,
c1ccc(C(CCN2CC3CCC(CC3)C2)c2ccccc2)cc1,,8.36% [at 11.4 µM]
CN(C)c1ncc2nc(-c3ccccc3)c(=O)n(C3CC3)c2n1,10 µM (active),
CS(=O)(=O)Nc1ccc([N+](=O)[O-])cc1Oc1ccccc1,3.16 µM (active),
N[C@H](CCC(=O)NCS(=O)(=O)O)C(=O)O,inactive,
CN(C)c1ncc2nc(-c3cc(F)cc(F)c3)c(=O)n(Cc3cccs3)c2n1,inactive,
Cc1ccc(Nc2nc(-c3sc(NC(=O)c4cccc(Cl)c4)nc3C)cs2)cc1,inactive,
CCOC(=O)C1=C(C)NC(=O)NC1c1ccoc1 (stereo not given),12.6 µM (active),
Cn1nnnc1SCc1ccccc1[N+](=O)[O-],inactive,
CC1=NS(=O)(=O)c2cc(Cl)ccc2N1,inactive,
Cc1ccccc1Cn1nc(C)c(NC(=O)c2sc3ccccc3c2Cl)c1C,7.08 µM (active),
N#Cc1ccc(-c2ccc(F)cc2)nc1Oc1ccc(Cl)c(Cl)c1,inactive,
Cc1ccc(/C=N/NC(=O)Cn2nccc2C)o1,inactive,
O=C(c1ccc(Cl)c(Cl)c1)c1cc(-c2ccccn2)c(N2CCOCC2)s1,5.01 µM (active),
CCSC(=N)N,inactive,
Cn1c(=O)c2[nH]c(C3CCCC3)nc2n(C)c1=O,inactive,
CCN(CC)C(=O)C1CCCN(c2ccc([N+](=O)[O-])cc2/C=N/NC(=O)c2ccc([N+](=O)[O-])cc2)C1 (stereo not given),12.6 µM (active),
CCOC(=O)Cc1csc(NC(=O)CCCCCN2C(=O)c3ccccc3C2=O)n1,1.26 µM (active),
CCOc1cc(/C=C2/C(=N)N3C=CSC3=NC2=O)ccc1OCCCOc1ccccc1C,0.631 µM (active),

SMILES,AC50,"activity, negative = inhibition"
O=C(CSc1nc2ccccc2s1)N1c2ccccc2Sc2ccc(C(F)(F)F)cc21,3.55 µM (active),
C[C@@H]1c2cccc(O)c2C(O)=C2C(=O)[C@@]3(O)C(O)=C(C(N)=O)C(=O)[C@@H](N(C)C)[C@@H]3[C@@H](O)[C@@H]21,inactive,
COc1ccccc1CN1CCCC2(CCN(C(C)=O)CC2)C1,inactive,
O=C(NCc1cc(F)cc2c1OCCO2)[C@H]1C[C@@H]1[C@H](NP(=O)(c1ccccc1)c1ccccc1)c1ccccc1,12.6 µM (active),
NNC(=O)CNC(c1ccccc1)c1cc(Br)ccc1NC(=O)c1ccccc1Br (stereo not given),3.16 µM (active),
COCC(C)NCc1cccc(C)c1 (stereo not given),inactive,
Cc1onc(C(=O)/C=C/N(C)C)c1C(=O)Nc1nccs1,inactive,
Nc1ccc(N(c2ccccc2)c2ccc(N)cc2)cc1,7.08 µM (active),
COc1cccc([C@H]2Oc3ccc(OC)cc3/C(=N\O[C@@H](C)c3cn([C@H](CO)Cc4ccccc4)nn3)[C@@H]2O)c1,1.58 µM (active),
O=C(Nc1ccc(Cl)cc1)OCCn1nnnc1C(c1ccccc1Cl)N1CCOCC1 (stereo not given),4.47 µM (active),
CCCn1c(CC)nc([N+](=O)[O-])c1S(=O)(=O)c1ccccc1,inactive,
c1ccc(SC(Sc2ccccc2)c2ccc3c(c2)OCO3)cc1,3.16 µM (active),
CC(C)NC[C@H]1CCc2cc(CO)c([N+](=O)[O-])cc2N1,inactive,
CC(C/C=N/NC(=O)COc1cc(Cl)ccc1Cl)c1ccccc1 (stereo not given),10 µM (active),
COc1ccc(-n2c(-c3cnccn3)n[nH]c2=S)cc1,inactive,
Cc1nc2ncnn2c(C)c1CCC(=O)Nc1ccc(S(=O)(=O)N2CCCCCC2)cc1,3.16 µM (active),
OC(CCCN1CCCCC1)(c1ccccc1)c1ccccc1,,-4.74% [at 25.6 µM]
O=C(CC(c1ccccc1)c1ccccc1)Nc1ccc2c(c1)OCCO2,4.47 µM (active),
Cn1c(=O)c2[nH]c(-c3ccccc3)nc2n(C)c1=O,inactive,
COc1ccc(CNC(=O)c2cnc(C)cn2)cc1,35.5 µM (active),
Cc1cccc(NC(=O)CSc2nc3ccccc3c3nc(CCc4c(C)n[nH]c4C)nn23)c1,1.26 µM (active),
Cc1nc2cnc(N3CCN(C)CC3)nc2n(Cc2ccc(F)cc2)c1=O,inactive,
CCn1c(=O)[nH]c2ccccc2c1=O,inactive,
CCOc1ccccc1Nc1ccc(N)cc1S(=O)(=O)O,,-6.23% [at 11.4 µM]
O=C1[C@H]2[C@H]3[C@H](O)[C@H](O)C/C(=N/OCc4ccccc4)[C@H]3CC[C@@H]2C(=O)N1Cc1ccc2c(c1)OCO2,,-16.6% [at 11.4 µM]
